The source of these data is paper PMC5540273 (PLoS ONE, 2017).

Holding throughout (conditions): concentration: 1 μM,replicates: in singlicate; n = 1
Assay [1] concerns ADCK4.
Assay [2] concerns AKT1.
Assay [3] deals with AKT2.
Assay [4] has as its system AKT3.
The test system of assay [5] is ALK.
Assay [6] deals with T1, AMPK-alpha1.
T1 construct: gene PRKAA1

For assay [7], the system named is T2, AMPK-alpha2.
T2 construct: gene PRKAA2

The test system of assay [8] is ANKK1.
Assay [9] relates to T3, ARK5.
T3 construct: gene NUAK1

The subject of assay [10] is T4, ASK1.
T4 construct: gene MAP3K5
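Note: KINOMEscan kinase panel screen.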

On to `NC(=O)c1cc(-c2ccccc2)cc2c(C3CCNCC3)c[nH]c12` [GSK301362], for which the “%Inh” value is listed as 19% in assay [1]; 0% in [2]; 14% in assay [3]; 27% in [4]; 29% in assay [5]; 6% in [6]. The “%Inh” value in assay [7] is given as 45%; in assay [8], 0%; in assay [9] it was 31%; in assay [10], 0%.

`Cc1ccc(-n2nc(C(C)(C)C)cc2NC(=O)Nc2ccc(OCCN3CCOCC3)c3ccccc23)cc1` [GW839464]: the “%Inh” value in assay [1] came out at 7%; in assay [2] it was 9%; in assay [3], 0%; in assay [4], 0%; in [5] it was 0%; in [6] it was 15%. Moreover, the “%Inh” value in [7] was determined as 9%; in assay [8], 30%; in assay [9], 0%; in [10] it was 11%.

As to `C[C@@H]1CCN(C(=O)CC#N)C[C@@H]1N(C)c1ncnc2[nH]ccc12`, the “%Inh” value is on record as 0% in [1]; 0% in assay [2]; 0% in [3]; 0% in [4]; 5% in assay [5]; 0% in assay [6]. In addition, the “%Inh” value in [7], in assay [8], in assay [9] and in [10] was 0% in each case.

As to `CCN(CC)CCOc1ccc(Nc2ncc3cc(-c4c(Cl)cccc4Cl)c(=O)n(C)c3n2)cc1` [SB-601273], the “%Inh” value is 100% in assay [1]; 0% in assay [2]; 0% in assay [3]; 0% in [4]; 7% in assay [5]; 19% in [6]. For the same compound, the “%Inh” value is reported as 41% in [7], 0% in assay [8], 31% in [9] and 0% in assay [10].

`Cc1occc1-c1nc(N)c(OC[C@@H](N)Cc2c[nH]c3ccccc23)cc1-c1cc2c(C)n[nH]c2cn1` [GSK1660450]: the “%Inh” value in assay [1] is 21%; in [2], 97.4%; in assay [3], 99.5%; in [4] it was 89%; in assay [5] it was 3%; in assay [6] it was 0%. The “%Inh” value in [7] is on record as 0%; in assay [8], 0%; in assay [9] it was 20%; in assay [10], 0%.

As for `CN(C)CCOc1ccc(-c2cc(-c3c[nH]nc3-c3ccccn3)ccn2)cc1` [GW835314], the “%Inh” value amounted to 0% in assay [1]; 9% in assay [2]; 0% in [3]; 0% in [4]; 5% in assay [5]; 34% in [6]. Besides, the “%Inh” value is reported as 0% in [7], 14% in assay [8], 0% in assay [9] and 5% in assay [10].

In the case of `CNC(=O)c1ccccc1Sc1ccc2c(/C=C/c3ccccn3)n[nH]c2c1`, the “%Inh” value in [1] came out at 0%; in [2] it was 0%; in assay [3] it was 0%; in [4] it was 0%; in assay [5] it was 2%; in [6], 15%. For the same compound, the “%Inh” value was determined as 4% in assay [7], 0% in assay [8], 2% in assay [9] and 0% in assay [10].

For `O=C(NCCNc1ccnc(NCc2ccc(F)cc2)n1)c1cc2ccccc2s1` [GSK1379944], the “%Inh” value in [1] is on record as 15%; in assay [2] it was 0%; in assay [3], 18%; in assay [4] it was 0%; in assay [5], 35%; in assay [6] it was 0%. Further, the “%Inh” value in assay [7] was determined as 14%; in assay [8], 51%; in [9], 0%; in [10], 0%.

Consider `COc1ccc(C[C@@H](CN)NC(=O)c2cc(Br)c(-c3ccnc4[nH]ccc34)s2)cc1.Cl.Cl` [GSK1389063], for which the “%Inh” value in assay [1] was found to be 97.6%; in assay [2] it was 94.4%; in assay [4] it was 91.9%; in assay [5] it was 63%; in assay [6], 91.4%; in assay [7] it was 89%. The “%Inh” value in assay [8] turned out to be 5%; in assay [9] it was 96.8%; in assay [10], 0%.

As to `C[C@H]1Oc2cc(cnc2N)-c2c(nn(C)c2C#N)CN(C)C(=O)c2ccc(F)cc21`, the “%Inh” value in [1] was 0%; in assay [2] it was 22%; in assay [3] it was 11%; in assay [4] it was 0%; in assay [6] it was 29%; in assay [7] it was 11%. Also, the “%Inh” value is reported as 0% in assay [8], 24% in [9] and 28% in assay [10].

For the compound `Cl.Cl.Nc1nc(-c2ccc3c(N)n[nH]c3c2)cc(N2CCCC(NC(=O)c3ccccc3)C2)n1` (centres unmarked) [GSK2286775], the “%Inh” value stood at 36% in [1]; 0% in [2]; 0% in assay [3]; 0% in assay [4]; 35% in [5]; 0% in [6]. Moreover, the “%Inh” value in [7] was found to be 0%; in assay [8], 22%; in assay [9], 0%; in assay [10], 0%.

`Cc1ccc2c(-c3ccncc3)c(-c3ccc(F)cc3)nn2c1.Cl` [GW461484]: the “%Inh” value is reported as 17% in assay [1]; 0% in [2]; 1% in assay [3]; 17% in [4]; 9% in assay [5]; 11% in assay [6]. Besides, the “%Inh” value in assay [7] was 1%; in [8] it was 21%; in assay [9], 13%; in assay [10], 0%.

On to `CC(C)N1C(=O)Cc2cc(Nc3ncc(C(F)(F)F)c(NCc4cccc(S(C)(=O)=O)c4)n3)ccc21`, for which the “%Inh” value in [1] is listed as 9%; in assay [2], 0%; in [3] it was 0%; in [4], 0%; in assay [5], 0%; in [6], 0%. In addition, the “%Inh” value is listed as 0% in assay [7], 38% in assay [8], 62% in assay [9] and 0% in [10].
